Inconclusive results are not listed. Where a call stands in place of a potency, no number is given. A number with no mark means an inactive call. The source made the active and inactive calls. Calls follow the shape of the dose curve; as a rule, active = well fitted curve in the direction sought with a large enough effect; inconclusive = small, poorly fitted or top-dose-only effect, or another doubt; inactive = no such curve, though single readings can be large; an effect the other way counts as inactive or inconclusive.
Tests used:
[1] = molecular target: Aldehyde dehydrogenase, mitochondrial (Homo sapiens) (UniProt P05091); assay: qHTS for Inhibitors of the Aldehyde Dehydrogenase Family (ALDH2) Primary screen (AID 2061308); also: nearly all actives have a fitted effect of over 55% in size; also: potency is read from the fitted curve at half-maximal effect
[2] = molecular target: Retinaldehyde dehydrogenase 3 (Homo sapiens) (UniProt P47895); assay: qHTS for Inhibitors of the Aldehyde Dehydrogenase Family (ALDH1A3) Primary screen (AID 2061315)
[3] = molecular target: Aldehyde dehydrogenase 1A1 (Homo sapiens) (UniProt P00352); assay: qHTS for Inhibitors of the Aldehyde Dehydrogenase Family (ALDH1A1) Confirmatory screens (AID 2061316); also: nearly all actives have a fitted effect of over 65% in size; also: potency is read from the fitted curve at half-maximal effect

Structure (SMILES)	Potency [1]	Potency [2]	Potency [3]
Cc1ccnc(NC(=S)Nc2cccc([S+](=O)([O-])Nc3ccccc3F)c2)c1	inactive	inactive	
Cc1cc(C)nc(NC(=S)N2CCN(c3nc4ccccc4s3)CC2)c1	inactive	inactive	
COc1ccc(C(=O)Oc2ccc(-c3nc4ccccc4[nH]3)cc2)cc1OC	inactive	inactive	
c1cncc(CNc2ncnc3ccc(-c4cccnc4)cc23)c1	inactive	inactive	
N#Cc1ccnc(N2C(=O)CC[C@H]2C(=O)N(c2cncc(F)c2)[C@@H](C(=O)NC2CC(F)(F)C2)c2ccccc2Cl)c1	inactive	inactive	
FC(F)(F)c1cc(-c2ccc(CNc3nc(-c4ccccc4C(F)(F)F)nc4ccccc34)cc2)cc(C(F)(F)F)c1	inactive	inactive	
O=C1CCCC2=C1C(c1[nH]ncc1Cl)N=C(Nc1nc3ccccc3s1)N2 (stereo not drawn)	inactive	inactive	
O=C(Nc1ccccc1F)c1ccc(O)c2ncccc12	inactive	inactive	
Cc1cc(C)n2ncc(C(=O)Nc3ccc(C#N)cc3)c2n1	inactive	inactive	
C=C[C@@]12COC(=O)C(=C)C1[C@@H](O)[C@H](C(=C)C(=O)OC)[C@@H](OC(=O)C(=C)CO)C2 (stereo partly drawn)	inactive	inactive	
C=C(C(=O)OC)[C@@H]1CC=C2C=CC(=O)[C@H](C)[C@@]2(C)C1	inactive	inactive	
COc1cccc(CNc2ccc(S(=O)(=O)Nc3ccc(N4CCNCC4)cc3)cc2)c1O	inactive	inactive	
COC(=O)c1ccccc1-c1ccc(/C=c2\sc3nc4cc(Br)cnc4n3c2=O)o1	inactive	inactive	11.3 µM (active)
Nc1scc2c(C(=O)O)nn(-c3ccccc3)c(=O)c12	inactive	inactive	5.04 µM (active)
Fc1ccc(Nc2nc(-c3ccnc(N4CCCCC4)c3)nc3ccccc23)cc1F	inactive	inactive	
COc1cc(O)c(C(CC(=O)N2CCCC2)c2ccc3c(c2)OCO3)c(OC)c1 (stereo not drawn)	inactive	inactive	
NC(=O)C1CCN(c2nccc(Cl)n2)CC1	inactive	inactive	
O=C1Nc2ccccc2C12CC2c1cc(Cl)c(O)c(Cl)c1 (stereo not drawn)	inactive	inactive	inactive
O=C1c2ccccc2C(=O)N1c1noc2ccccc12	inactive	inactive	
Cc1cc2c(s1)c1cnn(Cc3c(F)cccc3Cl)c(=O)c1n2C	inactive	inactive	
c1cncc(-c2ccc(CNc3nc(N4CCOCC4)nc4ccccc34)cc2)c1	inactive	inactive	
O=c1c2ccccc2nc2sc(Nc3ccc4c(c3)OCO4)nn12	inactive	inactive	5.04 µM (active)
Cc1c(C(=O)OCC(C)(C)C)[nH]c2c1C(=O)CC(c1ccco1)C2 (stereo not drawn)	inactive	inactive	0.896 µM (active)
O=C(O)c1ccc(-c2ccc3ncnc(N4CCOCC4)c3c2)o1	inactive	inactive	

Structure (SMILES)	Potency [1]	Potency [2]	Potency [3]
Fc1ccc(Nc2nc(-c3ccncc3)nc3ccccc23)cc1F	inactive	inactive	
Cc1ccc(CNc2ncnc3ccc(-c4sc(C)nc4C)cc23)o1	inactive	inactive	15.9 µM (active)
CN1CCN(C(=O)c2ccc(-c3cnc4c(O)ccc(C(=O)O)c4c3)cc2)CC1	inactive	inactive	inactive
N#Cc1c(-c2ccc(OCCOCCOCCN)cc2)no[n+]1[O-]	inactive	inactive	
COc1ccc(CNc2ccc(-c3nc4ccccc4[nH]3)cc2)cc1OC	inactive	inactive	
Cc1ccc(NS(=O)(=O)c2cccc(C(=O)O)c2)cc1C	inactive	inactive	
Cn1nnnc1Sc1ncnc2scc(-c3cccc(N)c3)c12	inactive	inactive	22.5 µM (active)
Cc1ccc(CNc2ccccc2C(=O)Nc2nc(-c3ccccc3)cs2)cc1	inactive	inactive	22.5 µM (active)
COc1ccc(NC(=O)c2[nH]c(C)c(C(C)=O)c2C)cc1S(=O)(=O)Nc1ccc(C#N)cc1	inactive	inactive	11.3 µM (active)
CC(=O)NC(c1ccco1)c1cc(Br)c2cccnc2c1O (stereo not drawn)	inactive	inactive	
Cc1cc(NC(=O)Nc2nnc(C3CCCCC3)s2)ccc1F	inactive	inactive	
Cc1ccc(-c2cc(C(=O)Nc3ccc(C(=O)O)cc3)c3ccccc3n2)cc1C	inactive	inactive	
O=C1Nc2cccc(Cl)c2/C1=C\c1cc(Cl)c(O)c(Cl)c1	inactive	inactive	
CCCCNc1nc(C)nc2c1nc(-c1ccccc1)n2CCCN(CC)CC	inactive	inactive	
O=C1Nc2cc(Cl)ccc2Nc2cscc21	14.1 µM (active)	inactive	7.12 µM (active)
Fc1cccc(CNc2ncnc3ccc(-c4ccc5c(c4)OCO5)cc23)c1	inactive	inactive	
NC(=O)C1CCN(c2ncc(Br)s2)CC1	inactive	inactive	4.49 µM (active)
O=C(CSc1nnc(-c2cccc([S+](=O)([O-])N3CCCC3)c2)n1-c1ccccc1)Nc1cccc(C(F)(F)F)c1	inactive	inactive	
CCC(=O)Nc1ccc(OCc2cc(C3Nc4ccccc4C(=O)N3Cc3ccccc3)ccc2OC)cc1 (stereo not drawn)	inactive	inactive	inactive
C#CCOc1ccc(C(C)=O)cc1-c1nnc2n1N=C(c1ccc(OC)c(OC)c1)CS2	inactive	inactive	
O=C([C@H](Cc1ccc(O[S+](=O)([O-])c2ccccn2)cc1)N[S+](=O)([O-])c1cccc2cnccc12)N1CCN(c2ccccc2)CC1	inactive	inactive	7.98 µM (active)
C=C1C(=O)O[C@H]2/C=C(/C)[C@@H](OC(C)=O)C/C=C(\C)C[C@@H](OC(=O)/C(=C/C)COC(=O)/C(=C/C)CO)[C@@H]12	inactive	inactive	
O=C(O)C1CCC(C(=O)Nc2ccc([S+](=O)([O-])Nc3nccs3)cc2)CC1 (stereo not drawn)	inactive	inactive	
